46 molecules from ChEMBL document CHEMBL3988442, “University of Dundee, Small-Polar-MMV Screening Library” (2021) can be followed below.

In the assay the test system is Plasmodium falciparum. Kind of assay: Plasmodium falciparum sporozoite viability assay. It is filed as functional, organism-based. Set-up: scale not given: in the data most compounds retested in dose-response had high values.

Where “and” joins values, the source holds several entries; their conditions need not be identical. Equal values may be shown once. Screen size: about 34,000 compounds; about 290 (0.85%) showed an effect of 50% or more. Many of the other results were omitted from the sample, so strong results are more common in it than they were.

As for `CN1CCN(Cc2cn3c(n2)CN(Cc2ccc(F)cc2)CC3)CC1.O=C(O)C(F)(F)F.O=C(O)C(F)(F)F.O=C(O)C(F)(F)F`, the “Percent Effect” value is reported as 11.14%.
For `CCNC(=O)C(C)NC(=O)c1cnc(-c2ccc(C)cc2C)s1` (stereo unspecified), the “Percent Effect” value is 5.538%.
Still for that read-out and setting: the figure for `CN(C)CCN1C(=O)CC[C@@H]2[C@H]1CCN2Cc1cccc(C#N)c1.O=C(O)C(F)(F)F.O=C(O)C(F)(F)F` is -0.2577%.
Regarding `COC(=O)CC1CCN(C(=O)Nc2ccc(-c3ccn[nH]3)cc2)C1` (stereo unspecified), under “10 mM as filed; unlikely as a test dose”, the “Percent Effect” value was 84.64% and 84.71% and 100.4%.
As for `O=C1[C@H]2CN(C(=O)[C@H]3CCCO3)C[C@H]2CN1CC1CC1`, the “Percent Effect” value is on record as 2.539%.
In the case of `Cc1cc(NC(=O)c2ccc(CN3CC[C@H](O)C3)cc2)ccc1F`, the “Percent Effect” value (10 mM as filed; unlikely as a test dose) was 96.75% and 98.24%.
With `O=C(c1cn(-c2cccc(Cl)c2F)nn1)N1CCCSCC1`, the “Percent Effect” value (10 mM as filed; unlikely as a test dose) was -42.82% and -45.17%.
With `CN(C)S(=O)(=O)NCC1CCN(Cc2ccccc2F)CC1`, the “Percent Effect” value (10 mM as filed; unlikely as a test dose) was -11.15% and -13.88%.
On to `Brc1cccc(-c2nnc(CNCCn3cccn3)o2)c1`, for which the “Percent Effect” value is 2.399%.
In the case of `Cn1cc(C(=O)N2CCN(Cc3ccccn3)CC2)ccc1=O`, the “Percent Effect” value is -3.259%.
Regarding `CC(C)N(C)[C@@H]1CCN(S(C)(=O)=O)[C@H]1Cc1ccccc1`, the “Percent Effect” value was found to be 3.466%.
For `Cc1ccc(CCNC(=O)Nc2cc(C(F)(F)F)c[nH]c2=O)o1`, the “Percent Effect” value was -6.166%.
With `O=C(Nc1ccccc1F)c1nn(C2CCS(=O)(=O)C2)c2c1CCCC2` (stereo unspecified), the “Percent Effect” value (10 mM as filed; unlikely as a test dose) was 38.15% and 35.56%.
Take `O=C(C1CCOCC1)N1CC[C@@H](O)[C@@H]1Cc1ccccc1`: the “Percent Effect” value was -0.722%.
Same read-out and setting: under `CC(NC(=O)NCCCc1n[nH]c(N)c1C#N)c1ccccc1F` (stereo unspecified) stands 14.69%; under `Cc1noc(C)c1CCC(=O)NCC1(O)CCN(c2ccccn2)C1` (stereo unspecified), 8.46%.
Regarding `CNc1cc(C)nc(N2C[C@H](C3CC3)[C@@H](N)C2)n1`, where the note is “10 mM as filed; unlikely as a test dose”, the “Percent Effect” value is 11.54% and 8.166% and -2.157%.
Turning to `NC(=O)C1CN(C(=O)Nc2ccc(SC(F)(F)F)cc2)CCO1` (stereo unspecified), the “Percent Effect” value is reported as 26.37%.
On to `Cc1nc2c(c(NCCc3nccs3)n1)CCN(CC1CC1)CC2`, for which the “Percent Effect” value was -1.253%.
With `CC(=O)N1Cc2ccccc2CC1C(=O)Nc1cc(C)ccn1` (stereo unspecified), the “Percent Effect” value (10 mM as filed; unlikely as a test dose) is 71.78% and 85.23%.
On to `CC(C)N1c2sc(-c3ccsc3)nc2CC1C(=O)NC1CC1` (stereo unspecified), for which the “Percent Effect” value (10 mM as filed; unlikely as a test dose) is 76.28% and 81.46%.
As for `Cc1cccnc1C(Cc1ccsc1)NCc1cnc(N(C)C)nc1` (stereo unspecified), the “Percent Effect” value was determined as -1.422%.
As for `CC(C)N1CCN(C)CC(Cc2cc(N(C)C)ncn2)C1` (stereo unspecified), the “Percent Effect” value is 2.091%.
Still for that read-out and setting: the figure for `CC(Cn1cccn1)NC(=O)NCCc1cccnc1` (stereo unspecified) is 12%.
Take `Cc1nc(CN2CC(CCCc3ccccn3)(C(=O)N(C)C)C2)co1`: the “Percent Effect” value turned out to be -0.6757%.
As for `CCCOC(=O)N1CCn2nc(-c3nc4ccccc4n3C)cc2C1`, for the setting “10 mM as filed; unlikely as a test dose”, the “Percent Effect” value is 47.05% and 19.27%.
Regarding `c1csc(-c2noc(CN3CCc4c(ncn4C4CC4)C3)n2)c1`, the “Percent Effect” value (10 mM as filed; unlikely as a test dose) was 59.38% and 60.81%.
For the molecule `O=C(NCC1CC1)C1CN(C(=O)NC2CCCC2)Cc2cncn2C1` (stereo unspecified), the “Percent Effect” value is listed as 10.46%.
On the same count and under the same terms, the figure for `CNC(=O)CNC(=O)c1ccc(-c2scnc2C)nc1` is 1.458%; for `CS(=O)(=O)CCSc1nnc(Cc2ccccc2F)o1` it is -5.789%; for `CC(=O)Nc1nc(C(=O)N2CCCCC2Cn2cc(C)cn2)cs1` (stereo unspecified) it is -12.14%.
Same read-out and setting: under `Cc1ccnc(NC(=O)C2(n3cnnn3)CCCCC2)c1` stands -7.357%; under `CCOC[C@@H]1CC[C@H]2[C@H](CCN2C(=O)c2cnccn2)O1`, -3.07%; under `CC(=O)Nc1nc2c(s1)C1(CCN(C)CC1)Nc1ccccc1S2`, 12.96%.
On the same count and under the same terms, the figure for `CCCC(C)C(=O)NCc1cn2cc(Br)ccc2n1` (stereo unspecified) is -3.946%.
Regarding `COc1cc(N[C@@H](Cc2ccccc2)C(N)=O)ncn1`, the “Percent Effect” value is recorded as 10.88%.
The same measure, in the same setting: the figure for `Cc1nn(C)cc1CN(C)Cc1cc2c(cc1OC(F)F)OCO2` is 5.075%.
`Cc1nc2cc(-c3nccn3C)nn2c(N2CCCC2)c1C`: the “Percent Effect” value was 12.19%.
In the case of `COc1ccc(CC(=O)N2CCCC2Cn2cc(C)cn2)cc1OC` (stereo unspecified), the “Percent Effect” value (10 mM as filed; unlikely as a test dose) was 8.878% and 3.897% and 0.6031%.
Turning to `CC(C)c1nc2cc(NC(=O)c3n[nH]c4c3CCC4)ccc2n1C`, the “Percent Effect” value (10 mM as filed; unlikely as a test dose) is 73.89% and 87.21%.
As to `O[C@H]1CN(Cc2c[nH]nc2-c2ccccc2)CC[C@@]12CCCO2`, the “Percent Effect” value worked out at 16.42%.
The same measure, in the same setting: under `CC(O)CN1CCN(Cc2csc(-c3cnn(C)c3)n2)CC1` (stereo unspecified) stands 8.176%; under `O=C(Cn1cccc2cc(-c3ccc(F)cc3)nc1-2)N1CCC(O)CC1`, -1.811%.
For the molecule `COCc1noc(-c2ccc(N3CCCC3c3nccs3)nc2)n1` (stereo unspecified), the “Percent Effect” value worked out at 12.02%.
`CCOC(=O)CN1CCC2(CC1)CC(=O)c1ccc(OC)cc1O2`: the “Percent Effect” value came out at -0.03409%.
`CCC1CN(C(=O)c2ncccc2O)CCC(=O)N1Cc1ccccc1` (stereo unspecified): the “Percent Effect” value (10 mM as filed; unlikely as a test dose) was -58.66% and -61.44%.
